# Experimental data: article PMC4336329 (PLoS ONE, 2015)
# Hit rate of the full screen: of about 310,000 compounds, about 14,000 (4.5%) showed an effect of 50% or more. The effect is printed as a negative number. The full list was thinned out, with strong results kept by preference.
# Target: human ether-à-go-go-related gene (hERG) potassium channel (human, UniProt Q12809)
# Experiment: primary screen, population patch clamp on CHO cells stably expressing hERG; higher = less effect of the substance
# 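Further: peak tail current of the secondary pulse compared with the same well before compound.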
# Chain of human ether-à-go-go-related gene (hERG) potassium channel (Q12809 whole entry, looked up): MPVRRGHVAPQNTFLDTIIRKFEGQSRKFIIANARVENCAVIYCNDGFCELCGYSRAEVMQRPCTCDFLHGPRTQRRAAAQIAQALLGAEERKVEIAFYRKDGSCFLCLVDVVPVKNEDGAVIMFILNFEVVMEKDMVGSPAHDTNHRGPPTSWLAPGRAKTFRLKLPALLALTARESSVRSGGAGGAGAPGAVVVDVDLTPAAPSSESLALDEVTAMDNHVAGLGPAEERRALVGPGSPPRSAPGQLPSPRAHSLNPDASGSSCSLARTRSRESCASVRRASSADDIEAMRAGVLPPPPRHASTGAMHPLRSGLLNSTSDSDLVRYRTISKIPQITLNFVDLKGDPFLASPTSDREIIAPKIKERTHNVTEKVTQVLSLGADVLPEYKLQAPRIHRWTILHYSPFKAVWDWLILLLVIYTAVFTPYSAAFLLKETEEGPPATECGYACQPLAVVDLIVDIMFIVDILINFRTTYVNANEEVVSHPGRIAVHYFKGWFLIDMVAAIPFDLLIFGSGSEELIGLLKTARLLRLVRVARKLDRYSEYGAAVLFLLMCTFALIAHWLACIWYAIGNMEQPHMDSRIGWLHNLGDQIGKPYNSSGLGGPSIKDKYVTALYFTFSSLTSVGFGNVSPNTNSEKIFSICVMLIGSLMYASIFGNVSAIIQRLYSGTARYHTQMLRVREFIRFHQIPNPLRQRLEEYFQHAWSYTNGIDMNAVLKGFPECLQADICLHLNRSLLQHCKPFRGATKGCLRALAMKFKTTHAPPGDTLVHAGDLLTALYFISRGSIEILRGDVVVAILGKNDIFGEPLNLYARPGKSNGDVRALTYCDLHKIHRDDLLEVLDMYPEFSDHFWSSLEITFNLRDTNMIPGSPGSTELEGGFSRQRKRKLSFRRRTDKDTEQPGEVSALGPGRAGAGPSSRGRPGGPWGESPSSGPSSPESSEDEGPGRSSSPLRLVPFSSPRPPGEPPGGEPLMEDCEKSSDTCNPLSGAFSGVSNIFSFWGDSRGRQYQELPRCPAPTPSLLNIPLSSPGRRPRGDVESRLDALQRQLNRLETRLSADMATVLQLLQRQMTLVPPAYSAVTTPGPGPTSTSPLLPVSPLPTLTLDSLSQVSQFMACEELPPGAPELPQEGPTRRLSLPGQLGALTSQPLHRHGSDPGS
row,Compound,"hERG current change (%, negative = inhibition) at 10uM [%]"
1,Fc1cccc(Cc2noc(CN3CCOCC3)n2)c1,11.4
2,CN(Cc1ccc(N(C)C)cc1)C(=O)c1cc2ccccc2o1,-18.5
3,CCOC(=O)C1(Cc2ccc(Cl)cc2)CCN(C(=O)c2ccoc2)CC1,-49.4
4,CCOC(=O)c1ccc(S(=O)(=O)N2CCN(C(C)=O)CC2)cc1,0.122
5,CN1CCN(c2ccccc2NC(=O)COc2ccc(Cl)cc2)CC1,-59.9
6,Cc1cccc(N2CC(C(=O)Nc3nnc(SCC(=O)Nc4cc(C)on4)s3)CC2=O)c1 (stereo not drawn),23
7,O=C1c2ccccc2C(=O)c2c1cccc2N1CCN(Cc2ccccc2)CC1,-56.9
8,Cc1cccc(Nc2nc(-c3ccccn3)cs2)n1,12.9
9,CSCC(NS(=O)(=O)c1ccc(C)cc1)C(=O)O (stereo not drawn),8.98
10,CC1CCN(CC(O)CN2c3ccccc3Sc3ccccc32)CC1 (stereo not drawn),-59.2
11,O=C(Nc1ccccc1)/C(=C\c1cccs1)NC(=O)c1ccccc1,9.9
12,COc1ccccc1COCC(O)CNCC1(N2CCCCC2)CCCCC1.O=C(O)C(=O)O (stereo not drawn),-30.9
13,CCC(C)NC(=O)CCC(=O)Nc1ccc2nc(N3CCOCC3)cc(C)c2c1 (stereo not drawn),2.55
14,CC(C)NCC(O)COc1ccc(Br)cc1.Cl (stereo not drawn),-30.3
15,CCCN1CCc2c(sc(NC(=O)CCS(=O)(=O)c3ccccc3)c2C(N)=O)C1.Cl,-27.3
16,C=CCSc1nnnn1-c1ccc(OC)cc1,-20
17,O=C(Nc1ccccc1)C(c1ccccc1)c1ccccc1,15.1
18,COc1ccc(/C=N/n2c(=O)[nH]c3c([nH]c4ccc(Cl)cc43)c2=O)cc1CN1CCCCC1,-13
19,O=C(CNCc1cccnc1)Nc1cc(C(F)(F)F)ccc1N1CCOCC1.O=C(O)C(=O)O,-67
20,CC(=O)Nc1cccc(/C(C)=N/NC(=O)c2cc(-c3ccncc3)nc3ccccc23)c1,-6.95
21,COc1ccc(S(=O)(=O)N2CCN(C(=O)c3ccc([N+](=O)[O-])o3)CC2)cc1,-51.3

row,Compound,"hERG current change (%, negative = inhibition) at 10uM [%]"
1,CC(C)C12CN3CCN(CC(C3)/C1=N\NC(=O)Nc1ccccc1)C2,-16.1
2,O=C(OCC(=O)N1CCCC1=O)c1ncc(Cl)c(Cl)c1Cl,0.304
3,CCOc1ccc(-c2c(C(=O)N/N=C/c3cccnc3)nnn2-c2nonc2N)cc1,9.94
4,O=C(O)c1ccccc1SCC(=O)N1CCCCC1,15.2
5,Cc1ccc(OCCOCCN2CCCC2)c(Br)c1.O=C(O)C(=O)O,-24.7
6,COc1ccc(C2SCCN2S(=O)(=O)c2ccccc2)cc1 (stereo not drawn),-4.42
7,CCOC(=O)c1cnc2c(C)cccc2c1Nc1cccc(C(=O)O)c1.Cl,-8.37
8,CC(C)C(=O)Nc1ccc2c(c1)nc(CCN1CCN(c3ccccn3)CC1)n2C,-18.2
9,CCOc1ccc(/C=N/NC(=O)c2[nH]ncc2Br)c(O)c1,4.05
10,CCCCSc1nnc(C)c(=O)[nH]1,3.25
11,CC(=O)c1c(C)n(C)c2ccc(OC(=O)c3ccc([N+](=O)[O-])cc3)cc12,17.2
12,COc1cc(/C=C2\OC(=O)c3c(OC)cccc32)ccc1O,15.6
13,CCN1C(=O)/C(=C/c2ccc(OC)c(OC)c2)N=C1SCC(=O)NCc1ccco1,-15.1
14,Cc1ccc(S(=O)(=O)N2CCN(Cc3cc(=O)n4ccccc4n3)CC2)cc1C,-40.5
15,O=C(NCCCN1CCN(CCCNC(=O)c2ccccc2F)CC1)c1ccccc1F,-53
16,O=C(C(Cc1ccccc1)n1cccc1)N1CCN(C2CCCCC2)CC1 (stereo not drawn),-56.6
17,CC1CCCN(c2nc(NCc3ccco3)nc(N)c2[N+](=O)[O-])C1 (stereo not drawn),-54.3
18,COCCNC(=S)N/N=C(\C)c1ccc(C)c([N+](=O)[O-])c1,-26.6
19,COc1ccccc1-n1cc(CN2CCCC(CO)(Cc3cccc(Cl)c3)C2)cn1 (stereo not drawn),-49.5
20,O=C(/C(=C/c1ccccc1Cl)c1ccccc1)N1CCOCC1,-3.84
21,Cc1onc(-c2ccccc2)c1C(=O)NCc1ccccc1F,7.62
